The source made the active and inactive calls. Rule for the calls: active = hit-call score of the fitted dose curve at least 0.9, where 1 is the maximum; inactive = score below 0.9.
How the values were obtained:
Details in all cases: mRNA level, 48 h; actives raise or lower the signal
[1] = read-out: Glutathione S-Transferase (GSTA2), GSTA2 (gene 2939); experiment: LTEA_HepaRG_GSTA2: Life Technologies and Expression Analysis (LTEA) Assay for Glutathione S-Transferase (GSTA2) using HepaRG (AID 2283497)
Summary of the method: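 HepaRG, 48 h dosing, 8-pt half-log CRC from 100 uM, 0.5% DMSO vehicle, n=2; RNA → Fluidigm TaqMan qRT-PCR; GSTA2 vs ACTB/GAPDH/POLR2A; gain/loss fit vs DMSO.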

[2] = read-out: growth arrest and DNA damage 45 (GADD45G), GADD45G (gene 10912); experiment: LTEA_HepaRG_GADD45G: Life Technologies and Expression Analysis (LTEA) Assay for growth arrest and DNA damage 45 (GADD45G) using HepaRG (AID 2283499)
Summary of the method: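 HepaRG, 48 h exposure, top 100 uM, half-log 8-point series, 0.5% DMSO vehicle, duplicates. Readout: GADD45G transcript by qRT-PCR (Fluidigm array), housekeeping-normalised (ACTB/GAPDH/POLR2A). Bidirectional curve fit vs DMSO baseline.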

[3] = read-out: Glutamate-cysteine ligase regulatory (GCLM), GCLM (gene 2730); experiment: LTEA_HepaRG_GCLM: Life Technologies and Expression Analysis (LTEA) Assay for Glutamate-cysteine ligase regulatory (GCLM) using HepaRG (AID 2283500)
Summary of the method: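 Differentiated human HepaRG cells exposed 48 h in serum-free induction medium to 8-point half-log concentrations (top 100 uM, 0.5% DMSO), in duplicate. GCLM mRNA quantified by qRT-PCR, normalized to ACTB, GAPDH, POLR2A; bidirectional fitting versus DMSO.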

[4] = read-out: Glutathione S-transferase M3 (GSTM3), GSTM3 (gene 2947); experiment: LTEA_HepaRG_GSTM3: Life Technologies and Expression Analysis (LTEA) Assay for Glutathione S-transferase M3 (GSTM3) using HepaRG (AID 2283501)
Summary of the method: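 qRT-PCR read-out of GSTM3 transcript, normalized to three housekeeping genes, from human HepaRG cells after 48 h chemical exposure. Eight-point half-log series, top 100 uM, 0.5% DMSO vehicle; gain or loss fitted relative to DMSO baseline.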

[5] = read-out: Hypoxia-inducible factor 1-alpha (Homo sapiens) (UniProt Q16665); experiment: LTEA_HepaRG_HIF1A: Life Technologies and Expression Analysis (LTEA) Assay for Hypoxia-inducible factor 1 (HIF1A) Trancription factor using HepaRG (AID 2283503);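 note: HIF1A transcript by TaqMan qRT-PCR normalized to ACTB GAPDH and POLR2A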
Summary of the method: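 HepaRG, 48 h exposure, 8-pt half-log series from 100 uM, 0.5% DMSO vehicle, duplicates. Readout: HIF1A transcript by qRT-PCR (Fluidigm array), housekeeping-normalised. Bidirectional curve fit vs DMSO baseline.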

[6] = read-out: 3-Hydroxy-3-Methylglutaryl-CoA Synthase 2 (HMGCS2), HMGCS2 (gene 3158); experiment: LTEA_HepaRG_HMGCS2: Life Technologies and Expression Analysis (LTEA) Assay for 3-Hydroxy-3-Methylglutaryl-CoA Synthase 2 (HMGCS2) using HepaRG (AID 2283504)
Summary of the method: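 qRT-PCR read-out of HMGCS2 transcript, normalised to three housekeeping genes, in HepaRG cells after 48 h chemical exposure. Eight-point curves from 100 uM, half-log dilutions, 0.5% DMSO vehicle; gain or loss fitted relative to DMSO baseline.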

[7] = read-out: HGF (gene 3082); experiment: LTEA_HepaRG_HGF: Life Technologies and Expression Analysis (LTEA) Assay for Hepatocyte Growth Facto (HGF) using HepaRG (AID 2283505)
Summary of the method: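 HepaRG, 48 h dosing, 8-pt half-log series from 100 uM in 0.5% DMSO, duplicates. Readout: TaqMan qRT-PCR of HGF mRNA, housekeeping-normalized; bidirectional curve fit vs DMSO baseline.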

[8] = read-out: Insulin Like Growth Factor 1 (IGF1), IGF1 (gene 3479); experiment: LTEA_HepaRG_IGF1: Life Technologies and Expression Analysis (LTEA) Assay for Insulin Like Growth Factor 1 (IGF1) using HepaRG (AID 2283506)
Summary of the method: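 Differentiated human HepaRG cells were dosed for 48 h in serum-free induction medium with 0.5% DMSO, eight half-log concentrations up to 100 uM, in duplicate. IGF1 mRNA was quantified by qRT-PCR normalized to ACTB, GAPDH, POLR2A; bidirectional fitting versus DMSO.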

[9] = read-out: Intercellular Adhesion Molecule 1 (ICAM1), ICAM1 (gene 3383); experiment: LTEA_HepaRG_ICAM1: Life Technologies and Expression Analysis (LTEA) Assay for Intercellular Adhesion Molecule 1 (ICAM1) using HepaRG (AID 2283507)
Summary of the method: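 HepaRG, 48 h exposure, 8-pt half-log series from 100 uM, 0.5% DMSO vehicle, duplicates. Readout: TaqMan qRT-PCR mRNA, housekeeping-normalized (ACTB/GAPDH/POLR2A). Bidirectional curve fit vs DMSO baseline.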

[10] = read-out: Insulin-like growth factor-binding protein 1 (IGFBP1), IGFBP1 (gene 3484); experiment: LTEA_HepaRG_IGFBP1: Life Technologies and Expression Analysis (LTEA) Assay for Insulin-like growth factor-binding protein 1 (IGFBP1) using HepaRG (AID 2283508)
Summary of the method: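 qRT-PCR mRNA read-out (TaqMan, Fluidigm array), normalised to three housekeeping genes; HepaRG cells, 48 h exposure, 8-pt half-log series from 100 uM, 0.5% DMSO vehicle; bidirectional curve fit vs DMSO baseline.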

[11] = read-out: Interleukin 6 (IL6), IL6 (gene 3569); experiment: LTEA_HepaRG_IL6: Life Technologies and Expression Analysis (LTEA) Assay for Interleukin 6 (IL6) using HepaRG (AID 2283509)
Summary of the method: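 HepaRG, ~100,000 cells/well, 48 h pre-culture; serum-free induction medium; cmpd 8-pt half-log from 100 uM, 0.5% DMSO, duplicate, 48 h. Lysis in RLT, TaqMan qRT-PCR; gain or loss vs DMSO.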

[12] = read-out: Interleukin 6 Receptor (IL6R), IL6R (gene 3570); experiment: LTEA_HepaRG_IL6R: Life Technologies and Expression Analysis (LTEA) Assay for Interleukin 6 Receptor (IL6R) using HepaRG (AID 2283510)
Summary of the method: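 Differentiated human HepaRG cells, plated 48 h then switched to serum-free induction medium, were dosed in duplicate for 48 h at eight half-log concentrations up to 100 uM in 0.5% DMSO. IL6R mRNA quantified by qRT-PCR, normalized to ACTB/GAPDH/POLR2A; bidirectional fit versus DMSO.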

[13] = read-out: Potassium channel subfamily K member 1 (KCNK1), KCNK1 (gene 3775); experiment: LTEA_HepaRG_KCNK1: Life Technologies and Expression Analysis (LTEA) Assay for Potassium channel subfamily K member 1 (KCNK1) using HepaRG (AID 2283511)
Summary of the method: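 Gain or loss of KCNK1 mRNA is the read-out, quantified by qRT-PCR against three housekeeping genes after 48 h chemical treatment of human HepaRG liver cells. Concentrations ran from 100 uM downward in half-log steps, vehicle 0.5% DMSO.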

[14] = read-out: Keratin 19 (KRT19), KRT19 (gene 3880); experiment: LTEA_HepaRG_KRT19: Life Technologies and Expression Analysis (LTEA) Assay for Keratin 19 (KRT19) using HepaRG (AID 2283512)
Summary of the method: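 HepaRG, 48 h chemical exposure, 8-pt half-log CRC from 100 uM, 0.5% DMSO vehicle, duplicates. Readout: TaqMan qRT-PCR of KRT19 mRNA, housekeeping-normalized (ACTB/GAPDH/POLR2A). Bidirectional fit vs DMSO baseline.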

[15] = read-out: JUN Transcription Factor, JUN (gene 3725); experiment: LTEA_HepaRG_JUN: Life Technologies and Expression Analysis (LTEA) Assay for JUN Transcription Factor using HepaRG (AID 2283513)
Summary of the method: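 Differentiated HepaRG cells were exposed to chemicals for 48 h in serum-free induction medium, 8 concentrations from 100 uM in half-log steps, 0.5% DMSO vehicle, in duplicate. JUN mRNA was quantified by TaqMan qRT-PCR, normalized to ACTB, GAPDH, POLR2A.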

[16] = read-out: Lipase C (LIPC), LIPC (gene 3990); experiment: LTEA_HepaRG_LIPC: Life Technologies and Expression Analysis (LTEA) Assay for Lipase C (LIPC) using HepaRG (AID 2283514)
Summary of the method: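 Read-out is LIPC transcript level by TaqMan qRT-PCR, normalized to three housekeeping genes, after 48 h chemical treatment of human HepaRG liver cells. Curves span eight concentrations topping at 100 uM; activity in either direction scored relative to 0.5% DMSO.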

[17] = read-out: Lipoprotein lipase (LPL), LPL (gene 4023); experiment: LTEA_HepaRG_LPL: Life Technologies and Expression Analysis (LTEA) Assay for Lipoprotein lipase (LPL) using HepaRG (AID 2283515)
Summary of the method: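 Read-out is LPL transcript level by qRT-PCR, normalized to three housekeeping genes and fitted bidirectionally against the DMSO control. Human HepaRG cells received chemicals for 48 h at up to 100 uM.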

[18] = read-out: MicroRNA 122 (MIR122), gene 406906; experiment: LTEA_HepaRG_MIR122: Life Technologies and Expression Analysis (LTEA) Assay for MicroRNA 122 (MIR122) using HepaRG (AID 2283516); note: the transcript read is the microRNA miR-122
Summary of the method: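 Differentiated human HepaRG cells were exposed 48 h in serum-free induction medium to eight half-log concentrations (top 100 uM, 0.5% DMSO). Transcript level was measured by TaqMan qRT-PCR, normalized to ACTB, GAPDH and POLR2A, and fitted bidirectionally versus DMSO.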

[19] = read-out: Heat shock 70 kDa protein 1 (HSPA1A), gene 3303; experiment: LTEA_HepaRG_HSPA1A: Life Technologies and Expression Analysis (LTEA) Assay for Heat shock 70 kDa protein 1 (HSPA1A) using HepaRG (AID 2283502)
Summary of the method: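 Differentiated human HepaRG cells in serum-free induction medium were exposed in duplicate for 48 h to eight concentrations (top 100 uM, half-log steps, 0.5% DMSO). HSPA1A mRNA was quantified by qRT-PCR, normalized to ACTB, GAPDH and POLR2A, and fitted bidirectionally against DMSO.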

[20] = read-out: Glutamate-cysteine ligase catalytic (GCLC), GCLC (gene 2729); experiment: LTEA_HepaRG_GCLC: Life Technologies and Expression Analysis (LTEA) Assay for Glutamate-cysteine ligase catalytic (GCLC) using HepaRG (AID 2283498)
Summary of the method: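 Read-out is GCLC transcript level by Fluidigm-based TaqMan qRT-PCR, normalized to three housekeeping genes and fitted in both directions relative to 0.5% DMSO. Human HepaRG cells received chemicals for 48 h, up to 100 uM.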

Measured: AC50

Sequence of Hypoxia-inducible factor 1-alpha (Homo sapiens) (Q16665 whole entry, looked up): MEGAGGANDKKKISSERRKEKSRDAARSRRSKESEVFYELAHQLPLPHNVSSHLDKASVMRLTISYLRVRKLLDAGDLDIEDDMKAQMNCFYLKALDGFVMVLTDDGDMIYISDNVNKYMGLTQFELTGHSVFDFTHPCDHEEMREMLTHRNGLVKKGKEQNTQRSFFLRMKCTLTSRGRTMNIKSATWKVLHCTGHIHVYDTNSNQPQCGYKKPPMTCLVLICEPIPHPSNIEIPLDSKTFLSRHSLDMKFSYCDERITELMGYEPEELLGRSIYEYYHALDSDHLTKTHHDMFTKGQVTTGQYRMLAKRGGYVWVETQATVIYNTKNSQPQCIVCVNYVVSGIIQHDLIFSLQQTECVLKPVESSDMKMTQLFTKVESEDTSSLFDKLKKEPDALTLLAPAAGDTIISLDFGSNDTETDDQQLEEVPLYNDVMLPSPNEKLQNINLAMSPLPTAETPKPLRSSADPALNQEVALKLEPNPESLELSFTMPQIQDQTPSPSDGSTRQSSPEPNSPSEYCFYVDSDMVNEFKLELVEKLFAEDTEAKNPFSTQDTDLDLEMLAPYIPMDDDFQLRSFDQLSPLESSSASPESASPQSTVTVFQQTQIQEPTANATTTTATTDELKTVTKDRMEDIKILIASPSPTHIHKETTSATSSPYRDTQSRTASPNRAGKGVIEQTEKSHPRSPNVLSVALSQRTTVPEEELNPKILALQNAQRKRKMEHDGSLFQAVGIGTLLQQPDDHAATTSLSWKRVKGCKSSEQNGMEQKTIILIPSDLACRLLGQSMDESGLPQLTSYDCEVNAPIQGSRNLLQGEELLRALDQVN

CCc1cc(SCc2sc(-c3ccc(C(F)(F)F)cc3)nc2CN2CCN(c3ccc(OC)cc3)CC2)ccc1OCC(=O)O
active: [1] 77 µM | [2] 91.2 µM | [3] 26.5 µM | [5] 91.1 µM | [6] 77.1 µM | [7] 7.66 µM | [8] 73.8 µM | [9] 92.9 µM | [10] 88.6 µM | [11] 86 µM | [12] 26.2 µM | [13] 9.11 µM | [14] 94 µM | [15] 88.8 µM | [16] 7.95 µM | [17] 27.9 µM | [18] 93.4 µM
inactive: [4]

O=C(O)c1cccc(N(Cc2cccnc2)c2ccc(OC(F)F)c(OC(F)F)c2)c1
inactive: [1] | [2] | [3] | [4] | [6] | [7] | [8] | [9] | [10] | [11] | [12] | [13] | [15] | [16] | [17] | [18]
active: [14] 24.6 µM

CC[C@H](C)C(=O)O[C@H]1C[C@@H](C)C=C2C=C[C@H](C)[C@H](CC[C@@H]3C[C@@H](O)CC(=O)O3)[C@H]21
inactive: [1] | [2] | [3] | [4] | [19] | [6] | [7] | [8] | [9] | [10] | [11] | [12] | [14] | [15] | [16] | [17] | [18]

O=C(OC[C@H]1O[C@@H](OC(=O)c2cc(O)c(O)c(OC(=O)c3cc(O)c(O)c(O)c3)c2)[C@H](OC(=O)c2cc(O)c(O)c(OC(=O)c3cc(O)c(O)c(O)c3)c2)[C@@H](OC(=O)c2cc(O)c(O)c(OC(=O)c3cc(O)c(O)c(O)c3)c2)[C@@H]1OC(=O)c1cc(O)c(O)c(OC(=O)c2cc(O)c(O)c(O)c2)c1)c1cc(O)c(O)c(OC(=O)c2cc(O)c(O)c(O)c2)c1
active: [2] 25.6 µM | [3] 15.2 µM | [6] 9.74 µM | [7] 15.2 µM | [9] 6.76 µM | [10] 9.51 µM | [11] 10.5 µM | [12] 15.2 µM | [16] 8.46 µM | [17] 15.2 µM | [18] 9.05 µM
inactive: [20] | [4] | [19] | [5] | [8] | [13] | [14] | [15]

From PubChem BioAssay (EPA / NIEHS)
